An excerpt weighted towards active compounds, which were near 4.3% of everything screened.
HSF1 activator: increases HSF-1 driven luciferase reporter signal | actives 1.7% (n = 300,000) | activation, % at 9 µM | NIH3T3-HGL HSF-1 luciferase reporter, MG132, 8 h; 100% = twice DMSO control signal;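 active means mean replicate activation of at least 50% with a set share of replicates each reaching 50%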;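 further: 0% = median of the neutral control wells and 100% = twice that signal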
Wnt bcat act: Wnt/beta-catenin pathway activation | activation, % at 9.35 µM | actives 1.2% (n = 300,000) | Wnt/beta-catenin reporter cell assay, activator, plate reader | AID 743398; in the data active means activation above about 30%, passing the limit was not always enough;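 further: 0% = neutral control wells and 100% = positive control wells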
esBAF inh: blocks esBAF chromatin remodeling in mouse ES cells | Bmi1-luciferase knock-in reporter, 24 h; 100% = twice the neutral-well signal | reporter increase, % at 12.5 µM | actives 2% (n = 350,000) | AID 602393; in the data active means activation above about 40%;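 further: 0% = median of the plate's neutral control wells and 100% = double that signal; a rise in the Bmi1 reporter signal indicates esBAF inhibition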
MITF TRPM1 HTS: activators of MITF-driven TRPM1 promoter activity in SK-MEL-5 cells. SK-MEL-5 TRPM1-promoter luciferase, 24 h; % of positive control, neutral wells = 0. activation, % at 12.5 µM. actives 0.75% (n = 300,000). AID 588334;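 active means mean activation of at least 80% with every replicate also reaching 80%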;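 further: 0% = neutral control wells and 100% = parthenolide positive control wells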
HSF1 inhib: HSF1 inhibition | NIH3T3-HGL HSE-luciferase, MG132-induced, luminescence 8 h; stronger effect = lower value | activity change, negative = inhibition, % at 7.5 µM (by protocol) | actives 0.77% (n = 300,000) | AID 2098;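 active means more than half of replicate wells show activity change below -50%, luminescence cut by over half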;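 further: luciferase reports HSF-1 transcriptional activity via heat shock element; 0% = median of DMSO wells and -100% = zero luminescence signal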
SMARCA2 activ: activators of SMARCA2 function; MG213 cells, MMTV-luciferase reporter, dexamethasone, overnight; activation, % at 9.1 µM; actives 1% (n = 370,000); AID 652017; in the data active means activation above about 7.8%;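 further: 0% = vehicle wells and 100% = reference activator wells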
An asterisk follows results filed as active; ? = inconclusive; . = no result shown.

SMILES	HSF1 activator	Wnt bcat act	esBAF inh	MITF TRPM1 HTS	HSF1 inhib	SMARCA2 activ
O=C(NC(=S)Nc1ccc(Br)cc1)C1CCC1	3.5	10.3	39.2	54.6	10.0	4.8
Cc1ccc(S(=O)(=O)c2ncccc2N)cc1	-3.0	1.2	-2.5	-2.0	-1.4	-1.8
S=C(c1ccc(-c2ccc(Br)cc2)o1)N1CCOCC1	44.1	52.6*	.	.	24.1	0.4
CCOc1ccccc1C(=O)NCC(=O)OCc1csc(CC(=O)Nc2ccc(C)cc2)n1	.	5.4	56.1*	24.9	.	-0.8
CCc1cnc(N2[C@H](C#N)[C@@H](c3ccc(C#CCC4CCCC4)cc3)[C@@H]2CO)s1	.	.	2.5	.	.	.
CCCN1Cc2cccc(C(=O)N3CCN(c4ccc(OC)cc4)CC3)c2C1=O	-68.8	-0.9	.	0.9	-59.6*	0.3
O=c1c2ccccc2oc2ccc(NCCCn3ccnc3)cc12	-0.1	34.5*	-58.6	42.6	19.8	4.7
COc1ccc2nc(NC(=O)c3ccc(F)cc3)sc2c1	36.3	23.0	55.2*	67.9	20.0	1.3
COC(=O)c1ccccc1NC(=O)Nc1ccc(C(=O)N2CCCC2)cc1	-3.5	-2.6	-2.4	.	-2.8	6.3
Fc1cccc(CSc2ncnc3c2ncn3C2CCCCO2)c1 (stereo not given)	.	-0.7	82.6*	97.6*	.	0.9
Cc1cccc(-c2nc(C#N)c(NCc3ccco3)o2)c1	.	31.8*	58.6*	.	.	5.5
COc1ccc(C(=O)O/N=C(\N)c2cccc(C)c2)cc1OC	35.0	20.9	68.8*	65.2	20.6	3.9
COC(=O)c1ccc(C(=O)NN)cc1	-7.1	3.1	-5.5	.	-2.2	-2.9
C[C@@H]1CN([C@@H](C)CO)C(=O)c2cc(C#CC3CC3)cnc2O[C@H]1CN(C)C(=O)c1ccc(F)cc1	.	.	-2.0	.	.	.
CS(=O)(=O)Nc1ccc2c(c1)[C@@H]1C[C@@H](CC(=O)NCc3ccc(Cl)cc3)O[C@@H](CO)[C@@H]1O2	.	.	-0.8	.	.	.
Cc1cc(NC(=O)c2cccc(F)c2)ncc1NC(=O)c1ccco1	44.1	36.5*	0.2	70.3	21.1	2.3
O=C(Oc1ccc(-c2ccccc2)cc1)N1CCCCC1	41.8	.	?	126.7*	26.2	5.7
CCCc1ccc2oc(C(=O)N3CCC[C@H]3CO)c(C)c2c1	44.3	19.9	57.2*	69.1	24.7	2.3
COc1ccccc1N1CCN(C(=S)Nc2ccc(F)cc2)CC1	-75.4	-0.9	-0.3	.	-72.5*	3.4
Cc1ccc(S(=O)(=O)Nc2ccc3c(c2)C(=O)N([C@@H](C)CO)C[C@H](C)[C@@H](CN(C)C(=O)C2CCCCC2)OCCCC[C@H](C)O3)cc1	.	.	3.7	.	.	.
COC(=O)C[C@@H]1CC[C@H]2[C@@H](COc3ccc(NC(=O)c4ccccc4OC)cc3C(=O)N2C)O1	.	.	-6.0	.	.	.
Cc1cc(-c2nnc(CCC(=O)N(C)Cc3cccc4ccccc34)o2)no1	64.3*	1.4	11.7	8.9	42.2	4.7
CCN(CC)C(=O)C1=C(C)N(CCC2=CCCCC2)C(=O)C(CC(=O)NC2CCCC2)C1 (stereo not given)	.	-4.6	1.7	.	.	-5.3
CCCC(=O)Nc1ccc2c(c1)C(=O)N(C)C[C@H](OC)[C@@H](C)CN(C(=O)c1ccncc1)[C@@H](C)CO2	.	.	0.3	.	.	.
Nc1n[nH]c(N)c1N=Nc1cccc(C(F)(F)F)c1	6.7	1.6	51.3*	32.6	-0.4	0.3
O=C(C[C@H]1C[C@@H]2c3cc(NC(=O)NC4CCCC4)ccc3O[C@@H]2[C@@H](CO)O1)NCc1ccccc1	.	.	2.6	.	.	.
Cc1ccc(OCCOc2ccc(Br)cc2)c([N+](=O)[O-])n1	34.5	13.0	64.7*	123.3*	17.0	5.3
Cc1cccc(NC(=O)Nc2ccc3c(c2)C(=O)N(C)[C@@H]2CC[C@H](CC(=O)NCc4ccccc4Cl)O[C@H]2CO3)c1	.	.	9.1	.	.	.
CCN(CCNC(=O)CN1CCN(Cc2ccc(Cl)cc2)C1=O)c1ccccc1	69.7*	.	.	-5.2	48.6	-0.4
C[C@H]1CN([C@@H](C)CO)C(=O)c2cccc(NC(=O)c3nc4ccccc4s3)c2O[C@@H]1CN(C)S(=O)(=O)c1ccc(Cl)cc1	.	.	2.8	.	.	.

Screening results deposited in PubChem by several laboratories.
